PubChem BioAssay (EPA / NIEHS)
The source made the active and inactive calls. The calls were made as follows: active = hit-call score of the fitted dose curve at least 0.9, where 1 is the maximum; inactive = score below 0.9.

Legend:
[1] = read-out: Collagen III, COL3A1 (gene 1281); assay: BSK_hDFCGF_CollagenIII: BioMAP Diversity Plus: hDFCGF Assay for Collagen III Biomarker Activity (AID 2283056); conditions: primary human foreskin fibroblasts; actives raise or lower the signal
How it was run: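 Response relative to DMSO, fitted in both directions, reflects ELISA-measured collagen III in human primary skin fibroblasts 24 h after compound addition.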

[2] = read-out: Epidermal growth factor receptor (EGFR), EGFR (gene 1956); assay: BSK_hDFCGF_EGFR: BioMAP Diversity Plus: hDFCGF Assay for Epidermal growth factor receptor (EGFR) Biomarker Activity (AID 2283057); conditions: primary human foreskin fibroblasts; actives raise or lower the signal
How it was run: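 ELISA readout of EGFR on human dermal fibroblasts (primary foreskin cells), 24 h post-dosing; bidirectional curve fit vs DMSO baseline, gain or loss of signal scored.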

[3] = read-out: Interleukin-8 (IL8), CXCL8 (gene 3576); assay: BSK_hDFCGF_IL8: BioMAP Diversity Plus: hDFCGF Assay for Interleukin-8 (IL8) Biomarker Activity (AID 2283058); conditions: primary human foreskin fibroblasts; actives raise or lower the signal
How it was run: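 Fibroblast monolayers (human foreskin, hDFCGF) received test chemical for 24 h before ELISA detection of IL-8; either increases or decreases relative to DMSO count as activity.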

[4] = BSK_hDFCGF_Proliferation: Cell Proliferation Assessment in the BioMAP Diversity Plus: hDFCGF Assay (AID 2283059); conditions: primary human foreskin fibroblasts;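 also: curves fitted for both rise and fall of signal versus DMSO baseline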
How it was run: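 Sub-confluent human foreskin fibroblast cultures receive test chemical […]. Relative cell number is quantified by sulforhodamine B staining (0.1%, after 10% TCA fixation) at 560 nm, with bidirectional fitting referenced to DMSO.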

[5] = read-out: Macrophage colony-stimulating factor (MCSF), CSF1 (gene 1435); assay: BSK_hDFCGF_MCSF: BioMAP Diversity Plus: hDFCGF Assay for Macrophage colony-stimulating factor (MCSF) Biomarker Activity (AID 2283060); conditions: primary human foreskin fibroblasts; actives raise or lower the signal
How it was run: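 fibroblasts (human foreskin, primary), 24 h post-dose; M-CSF by ELISA; bidirectional fit, DMSO = baseline.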

[6] = BSK_hDFCGF_SRB: Viability Assessment in the BioMAP Diversity Plus: hDFCGF Assay (AID 2283061); conditions: primary human foreskin fibroblasts;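 also: cells exposed to compound for 24 h before the read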
How it was run: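 SRB-based viability read on primary human skin fibroblasts at 24 h: TCA fixation, 0.1% dye, 560 nm. Gain or loss of signal is fitted against the DMSO negative control.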

[7] = read-out: TIMP metallopeptidase inhibitor 1 (TIMP1), TIMP1 (gene 7076); assay: BSK_hDFCGF_TIMP1: BioMAP Diversity Plus: hDFCGF Assay for TIMP metallopeptidase inhibitor 1 (TIMP1) Biomarker Activity (AID 2283062); conditions: primary human foreskin fibroblasts; actives raise or lower the signal
How it was run: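 Bidirectional curve fitting against DMSO baseline yielded this endpoint, based on ELISA detection of TIMP-1 in primary human foreskin fibroblasts exposed to compound for 24 h.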

[8] = read-out: Monokine induced gamma interferon (MIG), CXCL9 (gene 4283); assay: BSK_hDFCGF_MIG: BioMAP Diversity Plus: hDFCGF Assay for Monokine induced gamma interferon (MIG) Biomarker Activity (AID 2283063); conditions: primary human foreskin fibroblasts; actives raise or lower the signal
How it was run: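 Endpoint derived by bidirectional fitting relative to DMSO; MIG quantified via ELISA in primary human foreskin fibroblasts harvested 24 h after dosing.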

[9] = read-out: Matrix Metallopeptidase 1 (MMP1), MMP1 (gene 4312); assay: BSK_hDFCGF_MMP1: BioMAP Diversity Plus: hDFCGF Assay for Matrix Metallopeptidase 1 (MMP1) Biomarker Activity (AID 2283064); conditions: primary human foreskin fibroblasts; actives raise or lower the signal
How it was run: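 ELISA read-out of MMP1 from human foreskin fibroblasts (primary skin cells), 24 h post-dose. Gain or loss of signal was fitted bidirectionally versus DMSO negative control; cytotoxicity was checked by SRB in parallel cultures.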

[10] = read-out: Vascular cell adhesion molecule 1 (VCAM1), VCAM1 (gene 7412); assay: BSK_hDFCGF_VCAM1: BioMAP Diversity Plus: hDFCGF Assay for Vascular cell adhesion molecule 1 (VCAM1) Biomarker Activity (AID 2283065); conditions: primary human foreskin fibroblasts; actives raise or lower the signal;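 as to AC50: VCAM-1 protein level quantified by ELISA after 24 h chemical exposure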
How it was run: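 Measured after 24 h chemical treatment of primary human skin fibroblasts, VCAM-1 was detected by ELISA and concentration-response analysed in both directions versus DMSO vehicle.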

Measured: AC50

O=P(OCCCl)(OCCCl)OCCCl
inactive: all assays above

CCCCCCCCn1sccc1=O
active: [1] 2.42 µM | [3] 1.62 µM | [4] 0.405 µM | [5] 1.07 µM | [6] 1.73 µM | [7] 2.09 µM | [8] 0.949 µM | [9] 1.43 µM | [10] 1.09 µM
inactive: [2]

Cc1cc(N=Nc2ccccc2C)ccc1N
inactive: [2] | [3] | [7] | [9]
active: [1] 20 µM | [4] 9.37 µM | [5] 28.3 µM | [8] 33.4 µM

ClCCOCCCl
inactive: all assays above

CC(C)(OOC(C)(C)c1ccccc1)c1ccccc1
active: [1] 12.8 µM | [3] 36.2 µM | [4] 14.9 µM | [6] 29.1 µM | [8] 20 µM | [9] 38.1 µM
inactive: [2] | [5] | [7]

C1=Cc2cccc3cccc1c23
inactive: all assays above

COC(=O)Nc1nc2ccccc2[nH]1
active: [4] 0.224 µM
not listed: [10]
inactive: all other assays above

CN(C)C(=O)Nc1ccc(Cl)cc1
not listed: [6] | [10]
inactive: all other assays above

CCN(CC)N=O
not listed: [4] | [10]
inactive: all other assays above

N#CC(Br)(Br)C(N)=O
not listed: [6]
inactive: all other assays above

Cn1cc(-c2ccccc2)c(=O)c(-c2cccc(C(F)(F)F)c2)c1
not listed: [6] | [10]
inactive: all other assays above

[O-][Cl+]O
not listed: [6] | [10]
inactive: all other assays above

Nc1ccc(Cc2ccc(N)cc2)cc1
not listed: [4] | [10]
inactive: all other assays above

Oc1ccccc1Cl
not listed: [6]
inactive: all other assays above

O=C(Oc1ccc(Br)cc1)N1CCN2CCC1CC2
not listed: [4] | [10]
inactive: all other assays above

CC(C)(C)OOC(=O)c1ccccc1
active: [1] 35.1 µM | [3] 34.3 µM | [5] 34.1 µM | [6] 30.9 µM | [7] 11.9 µM | [8] 35.1 µM | [9] 20 µM
inactive: [2]

CCC(C)c1ccc(O)cc1 (centres undefined)
not listed: [4] | [10]
inactive: all other assays above

CN(C)c1ccccc1
not listed: [4]
inactive: all other assays above

O=C(N[C@H](c1ccccc1)[C@@H]1CN2CCC1CC2)c1c(Cl)ccc(C(F)(F)F)c1Cl
not listed: [4] | [10]
inactive: all other assays above

Cc1ccc([N+](=O)[O-])cc1
not listed: [4]
inactive: all other assays above
